Results on 37 sequences are retold here after PubChem BioAssay AID1159506 (National Center for Advancing Translational Sciences (NCATS), 2015).

Whole data set: some 59,000 sequences, median the read-out near -0.00055, cut for the lowest 2% near -2. Only a selection was taken, and the lowest values are over-represented in it overall.

This assay in a line: Identification of proteins required for the processing of the EWS-FLI1 nascent transcript.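 Note: robust z of luciferase light less the median z of siRNAs with the same seed.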 As to conditions: TC32 Ewing sarcoma NR0B1-luc vs CMV-luc (EWS-FLI1 target promoter against control promoter), 48 h; screened at 20 nM (by protocol). The method, boiled down: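 Parallel TC32-NR0B1-luc and TC32-CMV-luc reverse transfections with 20 nM siRNA in RPMI-1640/10% FBS, luciferase measured 48 h later. Seed-adjusted z-scores from normalized, z-score-MAD transformed data; AllStars negative and siGL4 controls on each plate.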
Turning to GAACGACUCAGAUCCCGGA against HCRT, the seed-corrected z-score is -12.7.

For the sequence UAAGGCUUUAGUGAGCUCU against FXN, the seed-corrected z-score is 0.805.

As for UGUAUAGUCAUGAUAAUGU against LOC643784, the seed-corrected z-score is -0.459.

As for UAGUGUAAACAAGAAGUUG against ABHD10, the seed-corrected z-score worked out at 0.996. In the case of UAGCUGUCCGUGAAGAUCC against ADCYAP1 it was 0.344.

As for UGUAAAUUUGCACCGAUGG against RPTOR, the seed-corrected z-score is -12.1. In the case of UUAUCUAUACAAAGCAGAC against KLRC3 it was -0.377. In the case of AAGGCAACAGUGUCCCAUG against SMIM22 it was -1.28; in that of AAAGUAAUAGAAGUGUUUG against MOB3B, 0.429. In the case of UCACUUGAUAACAAUCUCC against ZCWPW2 it was -0.645; in that of UAAGAAAUGACGUGUGCUG against PTGDR2, 0.0522; in that of UAUGUUGUCACGCAGCACU against HIST1H4F, 1.31.

Regarding UCGUUGUAUAAUUUUGCCC against WDR17, the seed-corrected z-score was -1.13. In the case of UAUUCUGUAGGCUCAAAAC against KRTAP4-11 it was -3.43; in that of UGCAUAAUAAGUCAUGUGG against DCN, -0.34. In the case of GAAGCUAUCCCAGCUCUCA against RPL21P131 it was 0.152; in that of UCAAGUUACAGGUUCGGGC against DRG1, 1.09; in that of UCCUGGAUGCGAUUUAUGG against DDRGK1, -0.145. In the case of UUCGAUGAAAUGAUUUUCC against ZNF418 it was 0.719; in that of AAGUUGCUCAGAAACUUGG against WNT9B, -3.07; in that of UCCACGAAUAGCAAGUUGC against H2AFZ, 0.129. For the sequence AAUAAAUCCAUCCUUGUUC against GUCA1C, the seed-corrected z-score came to -0.429. In the case of UAAGAUCCGAGUCACUAUC against RPH3AL, the seed-corrected z-score was -0.639. In the case of AUGUAUUCCAUUCUCACCG against GRSF1 it was -4.16. In the case of UGUAAUACCUGAAUCGGUG against PRKRA it was -0.234. In the case of UUAGCAACCACGGACACUG against ACR it was 0.604; in that of UAAAGAUUACCUGAGACCG against FBXO36, 0.489; in that of AAUGAAGGAACCAUUGCCC against IL18BP, 1.21. In the case of UGCUUUAACUGGAUACAUC against NPHP1, the seed-corrected z-score is -2.27. Consider UUGUUUACAAUUGAAACUC against RPS7, for which the seed-corrected z-score was 2.49. In the case of UUAACCGAUAUAUCCAUGG against LRRTM4 it was 0.0172. In the case of UACUCGAAGAUCAUCUUGG against MYO6 it was -0.142; in that of UAAUCUAUCCAGGAAUUCC against TTC5, 0.1; in that of UUUUUGGUCACCGGUUGCC against GRK5, -0.48.

UUCUCUUCCAUCUCCGCCC against TNRC18 gave a seed-corrected z-score of -0.725. In the case of UUCAAAGUAUCGUUCUUUC against PANX3 it was 1.35; in that of AACCUGUAUGCAUCAACUG against BMS1P11, 2.32.
